These results are taken from PubChem BioAssay (EPA / NIEHS).

Structures are written as SMILES. Calls of active or inactive are those of the source. Rule for the calls: active = hit-call score of the fitted dose curve at least 0.9, where 1 is the maximum; inactive = score below 0.9.

Hepatocyte nuclear factor 6 (Homo sapiens), sequence (Q9UBC0 whole entry, looked up): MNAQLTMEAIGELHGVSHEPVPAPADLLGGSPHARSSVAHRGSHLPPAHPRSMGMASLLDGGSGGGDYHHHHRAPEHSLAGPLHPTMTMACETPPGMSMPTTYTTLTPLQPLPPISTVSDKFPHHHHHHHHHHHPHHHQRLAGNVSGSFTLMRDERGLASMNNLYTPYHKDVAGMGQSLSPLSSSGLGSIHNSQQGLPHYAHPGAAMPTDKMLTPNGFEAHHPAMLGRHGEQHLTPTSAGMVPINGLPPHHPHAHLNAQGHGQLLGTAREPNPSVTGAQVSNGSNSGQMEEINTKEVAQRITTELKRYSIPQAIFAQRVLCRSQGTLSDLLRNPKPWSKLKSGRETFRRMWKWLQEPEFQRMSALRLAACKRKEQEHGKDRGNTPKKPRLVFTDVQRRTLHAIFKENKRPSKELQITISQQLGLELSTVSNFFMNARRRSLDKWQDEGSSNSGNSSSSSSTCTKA

The target in the assay is Hepatocyte nuclear factor 6 (Homo sapiens) (UniProt Q9UBC0). Put plainly: ATG_HNF6_CIS: Attagene CIS-FACTORIAL HepG2 Assay for human Hepatocyte Nuclear Factor 6 (HNF6) (AID 2282952). The note with it: HepG2 Attagene cis-factorial HNF6 reporter transcription; actives raise or lower the signal. On the procedure:
ATG_CIS is a cell-based, multiplexed-readout assay that uses HepG2, a human liver cell line, with measurements taken at 24 hours after chemical dosing in a 24-well plate.ATG_HNF6_CIS is one of 52 assay component(s) measured or calculated from the ATG_CIS assay. It is designed to make measurements of mRNA induction, a form of inducible reporter, as detected with fluorescence intensity signals by Reverse transcription polymerase chain reaction (RT-PCR) and Capillary electrophoresis technology.Data from the assay component ATG_HNF6_CIS was analyzed into 1 assay endpoint. This assay endpoint, ATG_HNF6_CIS, was analyzed with bidirectional fitting relative to DMSO as the negative control and baseline of activity. Using a type of inducible reporter, measures of mRNA for gain or loss-of-signal activity can be used to understand the reporter gene at the transcription factor-level as they relate to the gene ONECUT1. Furthermore, this assay endpoint can be referred to as a primary readout, because this assay has produced multiple assay endpoints where this one serves a reporter gene function. To generalize the intended target to other relatable targets, this assay endpoint is annotated to the dna binding intended target family, where the subfamily is homeobox protein.
Human liver HepG2 cells are transiently transfected with multiple reporter transcription units (MRTUs) in 6-well plates using FuGene 6 reagent (Roche; 3 ml FuGene/1 mg DNA). The MRTU constructs are regulated by a cis-regulating element (promoter). […] A major difference between the CIS and TRANS system is that in CIS activities of endogenous TFs are measured, whereas the TRANS assay evaluates changes in activities of exogenous, chimeric NR-Gal4 proteins. […] At the end of 24 hour incubation, total RNA was isolated using TriZol reagent (Invitrogen). The isolated RNA is then reverse-transcribed using oligo(dT) primer and Mo-MLV reverse transcriptase (Invitrogen) with DNAse I (Ambion) treatment for 30 min. The one-tenth of the produced cDNA was amplified by PCR using Taq DNA polymerase (Invitrogen) and two reporter sequence-specific primers. The PCR products were fluorescently labeled by primer extension with 6-arboxyfluorescein (6-FAM) 5'-labeled reporter sequence-specific primer (2 min at 95 C, 20 s at 68 C and 10 min at 72 C) and these products were digested with 5U of HpaI (New England Biolabs) for 2h at 37 C. The fragments were purified using Qiaquick PCR columns (Qiagen), analyzed on an ABI 3130xL genetic analyzer (Applied Biosystems) with peak positions identified by using a set of X-rhodamine (ROX)-labeled MapMarker1000 molecular weight standards (BioVentures). The raw capillary electrophoresis data was processed using Attagraph software (Attagene).
Regarding `CN(C)N=Nc1ccccc1`, the call was inactive.
Same read-out and setting: in the case of `CNC(=C[N+](=O)[O-])NCCSCc1csc(CN(C)C)n1` it was “inactive”.
On the same count and under the same terms, in the case of `F[B-](F)(F)F` it was “inactive”; in that of `CC1(C)S[C@@H]2[C@H](NC(=O)[C@H](N)c3ccccc3)C(=O)N2[C@H]1C(=O)O`, “inactive”; in that of `CC(=O)Nc1c(I)c(NC(C)=O)c(I)c(C(=O)O)c1I`, “inactive”.
On the same count and under the same terms, under `Oc1cccc2ccccc12` stands “inactive”; under `O=C(O)/C=C\C(=O)O`, “inactive”; under `NC(=O)c1ccc(N)cc1`, “inactive”.
As to `CC1=C(CC=O)C(C)(C)CCC1`, the molecule was called inactive.
As a reminder, the AC50 is the concentration giving half of the maximal activity seen. In the case of `CCCCCCCCCCCCCCCCCC[N+](C)(C)C`, the AC50 was 42.2 µM (active).
For `O=S(=O)(O)c1cccc2ccccc12`, the call was inactive.
On the same count and under the same terms, in the case of `CCCCCCOC(=O)CCCCCCCC(=O)OCCCCCC` it was “inactive”; in that of `Sc1nc2ccccc2s1`, “inactive”.
On the same count and under the same terms, under `COC(OC)C(C)c1ccccc1` (stereo not given) stands “inactive”; under `O=C(OCc1ccccc1)c1ccccc1`, “inactive”.
On the same count and under the same terms, under `COC(=O)CCSCCC(=O)OC` stands “inactive”; under `Brc1ccc(Oc2ccc(Br)cc2)cc1`, “inactive”; under `CCCC(=O)OC/C=C(\C)CCC=C(C)C`, “inactive”.
Consider `Cc1cccnc1`, for which the molecule was classed as inactive.
As for `CC/C=C\CCO`, the result was inactive.
On the same count and under the same terms, under `CN(C)Cc1cc(C(C)(C)C)c(O)c(C(C)(C)C)c1` stands “inactive”; under `O=[N+]([O-])c1ccc2nc[nH]c2c1`, “inactive”; under `C=CCOCC(CC)(CO)COCC=C`, “inactive”.
On to `CCCC[N+]1(C)CCCC1`, for which the molecule was classed as inactive.
Regarding `O=C(O)c1nc(Cl)c(Cl)c(Cl)c1Cl`, the outcome was inactive.
Still for that read-out and setting: in the case of `Nc1ccc(S(=O)(=O)Nc2cnc3ccccc3n2)cc1` it was “inactive”; in that of `O=C(O)/C=C/C(=O)O`, “inactive”; in that of `CC(C)CC(=O)CC(C)C`, “inactive”.
The same measure, in the same setting: in the case of `COCCCN` it was “inactive”.
Consider `COC(=O)/C=C\C(=O)OC`, for which the AC50 was 128 µM (active).
As for `OCCc1ccccn1`, the result was inactive.
Same read-out and setting: under `C/C=C(\C)C(=O)OCC/C=C\CC` stands “inactive”.
Same read-out and setting: in the case of `C1=CCC=C1` it was “inactive”; in that of `NC(=O)c1ccc([N+](=O)[O-])cc1Cl`, “inactive”; in that of `CC(C)(Oc1ccc(Cl)cc1)C(=O)O`, “inactive”.
Still for that read-out and setting: under `NC(N)=Nc1nc(CSCCC(N)=NS(N)(=O)=O)cs1` stands “inactive”; under `Clc1ccccn1`, “inactive”; under `O=C(O)c1ccccc1C(=O)O`, “inactive”.
Regarding `CCCCCCCCCCCCCC`, the outcome was inactive.
Same read-out and setting: under `c1ccc2c(c1)Oc1ccccc1S2` stands “inactive”.
